Test results: PubChem BioAssay (EPA / NIEHS)
Active and inactive are the calls of the source. The calls were made as follows: active = hit-call score of the fitted dose curve at least 0.9, where 1 is the maximum; inactive = score below 0.9.

The compounds below were run on Matrix Metallopeptidase 1 (MMP1), MMP1 (gene 4312) (assay: BSK_BE3C_MMP1: BioMAP Diversity Plus: BE3C Assay for Matrix Metallopeptidase 1 (MMP1) Biomarker Activity (AID 2283024)). Settings: primary human bronchial epithelial cells; actives raise or lower the signal.
Protocol: BSK_BE3C is a cell-based, multiplexed-readout assay that uses bronchial epithelial cell, a human lung primary cell, with measurements taken at 24 hours after chemical dosing in a 96-well plate.BSK_BE3C_MMP1 is an assay component measured in the BSK_BE3C assay. It measures MMP-1 antibody related to regulation of gene expression using ELISA technology.Data from the assay component BSK_BE3C_MMP1 was analyzed into 1 assay endpoint. This assay endpoint, BSK_BE3C_MMP1, was analyzed with bidirectional fitting relative to DMSO as the negative control and baseline of activity. Using a type of binding reporter, gain or loss-of-signal activity can be used to understand changes in the signaling as they relate to the gene MMP1. Furthermore, this assay endpoint can be referred to as a primary readout, because this assay has produced multiple assay endpoints where this one serves a signaling function. To generalize the intended target to other relatable targets, this assay endpoint is annotated to the protease intended target family, where the subfamily is matrix metalloproteinase.
The levels of cell surface (or secreted, indicated by the prefix "s") biomarker endpoints were measured by ELISA. Overt cytotoxicity to cells in confluent adherent cultures (all systems other than the BT system) was assessed by measuring total protein levels using sulforhodamine B (SRB) staining in parallel cultures at the time of biomarker measurements, indicated as SRB endpoints. For proliferation assays for adherent cell types, individual cell types are cultured at sub-confluence and relative cell numbers quantified by SRB staining at time points optimized for each system (48 h: 3C and CASM3C systems; 72 h: BT and HDF3CGF systems; 96 h: SAg system). SRB was performed by staining cells with 0.1% SRB after fixation with 10% TCA and reading wells at 560 nm.Viability and proliferation of PBMC (T cells) was quantified by Alamar Blue reduction for the SAg and BT systems. For PBMC viability (referred to as PBMC Cytotoxicity within the assay endpoint names), cells were plated (75,000/well in a 96-well plate) and then chemical samples added for 1 h before addition of activators, SEB and TSST-1 (20 ng/mL final concentration each). Cells were incubated for 90 h. Then, Alamar Blue (20 uL/well) (Invitrogen, Cat DAL1100) was added for 6 h, and the plates were read with a fluorescence microplate reader at 546/580 nm (excitation/emission). For PBMC proliferation, cells were plated and activated as above but incubated for only 16 h prior to addition of Alamar Blue. Plates were read after 6 h.
In the case of `O=C(O)c1ccccc1C(=O)OCc1ccccc1`, the outcome is reported as “inactive”. In the case of `NC(=O)c1nc(-c2cccc(-c3cc(F)ccc3OCC(F)(F)C(F)(F)F)c2)n[nH]1`, the AC50 is reported as 36.5 µM (active). For `CCCCCCCC[Si](OCC)(OCC)OCC`, the outcome was “inactive”. For `CN(C)c1ccc(C(=C2C=CC(=[N+](C)C)C=C2)c2ccc(N(C)C)cc2)cc1`, the AC50 was 0.938 µM (active). In the case of `CC(C)(C)c1cc(/C=C2\SC(N)=NC2=O)cc(C(C)(C)C)c1O`, the outcome is reported as “inactive”. In the case of `Cc1occc1C(=O)Nc1ccc(C(=O)N2CCC(F)(F)/C(=C\C(=O)N3CCC(N4CCCCC4)CC3)c3ccccc32)cc1`, the outcome is reported as “inactive”. `c1ccc(C[n+]2cccc3ccccc32)cc1` was tested, and the outcome was “inactive”. In the case of `CCN(Cc1cccnc1)C(=O)c1cccc(Cl)c1[C@]1(C)C(=O)N(Cc2ccc(OC)cc2OC)c2ccc(Cl)cc21`, the outcome is reported as “inactive”. `CCO[Si](CCCNC(N)=O)(OCC)OCC` was tested, and the outcome was “inactive”. For `CCCCCCCCCC(=O)O`, the outcome was “inactive”. `CCCCCCCCCCCO` was tested, and the outcome was “inactive”. In the case of `CCOC(=O)O[C@H](C)OC(=O)c1ccc2c(c1)cc(C(=O)NC1CCN(C(C)C)CC1)n2Cc1cc(-c2ccc(Cl)s2)on1`, the AC50 is reported as 13.2 µM (active). `Cc1ccc(C(C)C)cc1` was tested, and the outcome was “inactive”. In the case of `CCN(Cc1cccc(S(=O)(=O)O)c1)c1ccc(C(=C2C=CC(=[N+](CC)Cc3cccc(S(=O)(=O)O)c3)C=C2)c2ccccc2S(=O)(=O)[O-])cc1`, the outcome is reported as “inactive”. With `COCC(C)OCC(C)OCC(C)O` (stereo not given) the outcome was “inactive”. For `CCCOC(=O)c1cc(O)c(O)c(O)c1`, the outcome was “inactive”. With `Oc1ccccc1` the outcome was “inactive”. `CN1C(=O)CC[C@H]1c1cccnc1` was tested, and the outcome was “inactive”. For `Oc1ccc2ccccc2c1`, the outcome was “inactive”. `Clc1ccccc1C(c1ccccc1)(c1ccccc1)n1ccnc1` was tested, and the AC50 was 11.8 µM (active). `CN(C)C(=O)C1(N2CCCCC2)CCN(CC[C@@]2(c3ccc(Cl)c(Cl)c3)CN(C(=O)c3ccccc3)CCO2)CC1` was tested, and the AC50 was 29.1 µM (active). In the case of `C[C@]12CC[C@@H]3c4ccc(O)cc4CC[C@H]3[C@@H]1CC[C@H]2O`, the outcome is reported as “inactive”. For `CC(C)(c1cc(Br)c(O)c(Br)c1)c1cc(Br)c(O)c(Br)c1`, the AC50 was 9.3 µM (active). In the case of `O=C(O)Cc1cc(I)c(Oc2ccc(O)c(I)c2)c(I)c1`, the AC50 is reported as 6.29 µM (active). In the case of `Cc1cc(F)ccc1-c1cc(N2CC[C@@H](O)[C@H]2CO)ncc1N(C)C(=O)C(C)(C)c1cc(C(F)(F)F)cc(C(F)(F)F)c1`, the AC50 is reported as 14.5 µM (active). `O=C(OCCCCCCOC(=O)c1ccccc1)c1ccccc1` was tested, and the outcome was “inactive”. In the case of `CC[C@@H]1C[C@H](N(Cc2cc(C(F)(F)F)cc(C(F)(F)F)c2)C(C)=O)c2cc(C(F)(F)F)ccc2N1C(=O)OC(C)C`, the outcome is reported as “inactive”. For `O=C1c2ccccc2C(=O)N1CCc1noc(-c2ccc(CN3CCCCCC3)s2)n1`, the outcome was “inactive”. `CO[C@H]1/C=C/O[C@@]2(C)Oc3c(C)c(O)c4c(O)c(c(/C=N/N5CCN(C)CC5)c(O)c4c3C2=O)NC(=O)/C(C)=C\C=C\[C@H](C)[C@H](O)[C@@H](C)[C@@H](O)[C@@H](C)[C@H](OC(C)=O)[C@@H]1C` was tested, and the outcome was “inactive”. With `CC[C@H](NC(=O)c1cc(F)ccc1NS(=O)(=O)c1cccc2cccnc12)c1ccccc1` the outcome was “inactive”. In the case of `OC12N=C(c3ccccc3)SC1Cc1cc(Cl)ccc12` (stereo not given), the AC50 is reported as 15.3 µM (active). For `CCCCOC(=O)c1ccc(O)cc1`, the outcome was “inactive”. In the case of `CCCCCCCCOc1ccc(C(=O)c2ccccc2)c(O)c1`, the outcome is reported as “inactive”. With `Cc1cn([C@H]2C[C@H](N=[N+]=[N-])[C@@H](CO)O2)c(=O)[nH]c1=O` the outcome was “inactive”. `CC1(C)NC(=O)N(c2ccc([N+](=O)[O-])c(C(F)(F)F)c2)C1=O` was tested, and the outcome was “inactive”. For `O=c1ccc2ccccc2o1`, the outcome was “inactive”. With `Cc1c2ccccc2c(C)c2c1ccc1ccccc12` the AC50 was 20 µM (active). For `O=C(Nc1ccc(Cl)cc1)Nc1ccc(Cl)c(Cl)c1`, the outcome was “inactive”. With `O=C1O[C@H]([C@@H](O)CO)C(O)=C1O` the outcome was “inactive”. With `CC(O)CC(C)(C)O` (stereo not given) the outcome was “inactive”.
